Several values for one entry are separate records, joined by “and”; a condition that tells them apart may be missing. Equal values may be shown once. Compounds without any hit were thinned out: in the full panel of roughly 79,000, 15% have a hit. A structure can be active in one record and inactive in another. Activity calls are given as the source filed them. No stated cut-off is given here; in the data, active means growth inhibition above about 70%; inactive means the rest.
Columns and labels:
[1] = NCI Yeast Anticancer Drug Screen. Data for the rad52 strain (AID 147);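 further: 0% = growth of vehicle-treated control cultures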; details: S. cerevisiae rad52 mutant growth inhibition, stronger effect = higher value
Method in brief: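 Screen used a yeast mutant impaired in DNA repair. After compound exposure, growth was measured. Values reflect inhibition compared with vehicle-treated cells.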

[2] = NCI Yeast Anticancer Drug Screen. Data for the wt1 strain (AID 149);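 further: 0% = growth of vehicle-treated wt1 cultures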; details: S. cerevisiae wt1 strain (SPY 50644) growth inhibition, stronger effect = higher value
Method in brief: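 Using yeast strain wt1, compound-induced growth inhibition was determined against vehicle-treated cultures.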

[3] = NCI Yeast Anticancer Drug Screen. Data for the rad50EPP+ strain (AID 151);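 further: 0% = growth of vehicle-treated control cultures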; details: S. cerevisiae rad50 mutant strain, stronger effect = higher value
Method in brief: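 Exposing the rad50EPP+ strain to each compound, growth was compared with vehicle-only cultures to give inhibition.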

[4] = NCI Yeast Anticancer Drug Screen. Data for the mgt1 strain (AID 153); details: S. cerevisiae mgt1 mutant growth inhibition, stronger effect = higher value
Method in brief: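 Genetically defined yeast (mgt1) treated with compound; inhibition of growth expressed against vehicle-treated controls.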

[5] = NCI Yeast Anticancer Drug Screen. Data for the rad50 strain (AID 155);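 further: 0% = growth of vehicle-only cultures of the same strain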; details: S. cerevisiae rad50 strain growth inhibition, stronger effect = higher value
Method in brief: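 Relative growth inhibition (compound vs vehicle) was measured in yeast with a defined repair-gene alteration.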

[6] = NCI Yeast Anticancer Drug Screen. Data for the mec2-1 strain (AID 157); details: S. cerevisiae mec2-1 strain, stronger effect = higher value
Method in brief: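 Readout is yeast growth inhibition, normalised to vehicle-treated controls, in the mec2-1 strain exposed to compound.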

[7] = NCI Yeast Anticancer Drug Screen. Data for the rad14 strain (AID 159);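 further: 0% = growth of vehicle-treated control cultures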; details: S. cerevisiae rad14 strain growth inhibition, stronger effect = higher value
Method in brief: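 Screen for anticancer potential: a yeast strain altered in DNA damage repair is grown with compound, and reduced growth is quantified against vehicle controls.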

[8] = NCI Yeast Anticancer Drug Screen. Data for the sgs1 mgt1 strain (AID 161);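 further: 0% = growth of cultures given vehicle only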; details: S. cerevisiae sgs1 mgt1 strain, stronger effect = higher value
Method in brief: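 Yeast cells carrying a defined DNA-repair defect were exposed to test compounds. Growth inhibition was measured relative to vehicle-treated controls.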

[9] = NCI Yeast Anticancer Drug Screen. Data for the CLN2oe strain (AID 163);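 further: 0% = growth of vehicle-only control cultures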; details: S. cerevisiae CLN2oe strain, stronger effect = higher value
Method in brief: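 Values reflect how much compound exposure reduced yeast growth, referenced to vehicle-exposed cells. Assay organism is a strain with a defined genetic change affecting cell-cycle control.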

[10] = NCI Yeast Anticancer Drug Screen. Data for the bub3 strain (AID 167); details: S. cerevisiae bub3 mutant strain, stronger effect = higher value
Method in brief: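 Screening used yeast with an engineered genetic alteration affecting cell cycle control. Compound-exposed cultures were compared with vehicle cultures, and reduced growth was taken as inhibition.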

[11] = NCI Yeast Anticancer Drug Screen. Data for the wt2 strain (AID 169);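 further: 0% = growth of vehicle-treated yeast cultures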; details: S. cerevisiae wt2 strain growth inhibition, stronger effect = higher value
Method in brief: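 Values express reduction in yeast growth under compound treatment, referenced to vehicle-treated cells.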

[12] = NCI Yeast Anticancer Drug Screen. Data for the mlh1 strain (AID 171);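 further: 0% = growth of vehicle-treated control cultures of the same strain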; details: S. cerevisiae mlh1 strain growth inhibition, stronger effect = higher value
Method in brief: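 Steps: expose the defined-mutant yeast strain to compound; expose a parallel culture to vehicle; measure growth; express compound effect as inhibition relative to the vehicle culture.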

[13] = NCI Yeast Anticancer Drug Screen. Data for the sgs1 strain (AID 173);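 further: 0% = growth of vehicle-only control cultures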; details: S. cerevisiae sgs1 mutant, stronger effect = higher value
Method in brief: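 Treat defined-mutant yeast with compound; measure growth; calculate inhibition relative to vehicle-treated cells.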

[14] = NCI Yeast Anticancer Drug Screen. Data for the mlh1 rad18 strain (AID 175); details: S. cerevisiae mlh1 rad18 strain growth inhibition, stronger effect = higher value
Method in brief: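 Test agents were incubated with a yeast strain of defined genotype (DNA damage repair defect). Inhibition of growth was derived by comparison with vehicle-exposed cultures.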

[15] = NCI Yeast Anticancer Drug Screen. Data for the rad18 strain (AID 177); details: S. cerevisiae rad18 mutant growth inhibition, stronger effect = higher value
Method in brief: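 A genetically defined yeast mutant impaired in DNA damage repair was treated with test compounds, then its growth was measured against cultures receiving vehicle alone.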

[16] = at 5.0 µM (retest, dose inferred, filed as 0.5)
[17] = at 50.0 µM (retest, dose inferred, filed as 5.0)

Measured: growth inhibition

Cc1cc(N(CCOS(C)(=O)=O)CCOS(C)(=O)=O)ccc1C=Nc1ccc(-c2csc(-c3ccccc3)n2)c(Cl)c1
86% (active) and 5% (inactive): [14]; [16]
active: [1]; at 11.0 µM 90% | [1]; at 33.0 µM 96% | [1]; at 100.0 µM 84% | [2]; at 33.0 µM 98% | [2]; at 100.0 µM 92% | [3]; at 100.0 µM 85% | [4]; at 11.0 µM 81% | [4]; at 33.0 µM 98% | [4]; at 100.0 µM 92% | [5]; at 11.0 µM 78% | [5]; at 33.0 µM 96% | [5]; [17] 96% and 94% | [5]; at 50.0 µM 93.2% | [5]; at 100.0 µM 91% | [6]; at 11.0 µM 85% | [6]; at 33.0 µM 97% | [6]; [17] 97% | [6]; at 50.0 µM 97.1% | [6]; at 100.0 µM 92% | [7]; at 11.0 µM 91% | [7]; at 33.0 µM 97% | [7]; at 100.0 µM 91% | [8]; at 50.0 µM 82.8% and 96.2% | [9]; at 11.0 µM 79% | [9]; at 33.0 µM 98% | [9]; at 100.0 µM 92% | [10]; at 11.0 µM 76% | [10]; at 33.0 µM 97% | [10]; at 50.0 µM 81.4% and 94% | [10]; at 100.0 µM 92% | [11]; at 11.0 µM 72% | [11]; at 33.0 µM 97% | [11]; at 100.0 µM 92% | [12]; at 11.0 µM 80% | [12]; at 33.0 µM 97% | [12]; at 100.0 µM 90% | [13]; at 11.0 µM 82% | [13]; at 33.0 µM 97% | [13]; at 100.0 µM 92% | [14]; [17] 95% and 96% | [14]; at 50.0 µM 95.2% | [15]; at 3.7 µM 83% | [15]; at 11.0 µM 94% | [15]; at 33.0 µM 97% | [15]; at 100.0 µM 89%
5% (inactive) and 97% (active): [8]; [17]
-19% (inactive) and 95% (active): [10]; [17]
inactive: [1]; at 1.2 µM 14% | [1]; at 3.7 µM 57% | [2]; at 1.2 µM -26% | [2]; at 3.7 µM -8% | [2]; at 11.0 µM 56% | [3]; at 1.2 µM 3% | [3]; at 3.7 µM -1% | [3]; at 11.0 µM 13% | [3]; at 33.0 µM 62% | [4]; at 1.2 µM 13% | [4]; at 3.7 µM 43% | [5]; at 1.2 µM 2% | [5]; at 3.7 µM 28% | [5]; [16] 53% and 4% | [6]; at 1.2 µM -2% | [6]; at 3.7 µM 30% | [6]; [16] 51% and -1% | [7]; at 1.2 µM 4% | [7]; at 3.7 µM 53% | [8]; [16] 20% and 8% | [9]; at 1.2 µM 36% | [9]; at 3.7 µM 37% | [10]; at 1.2 µM 0% | [10]; at 3.7 µM 20% | [10]; [16] 18% and 0% | [11]; at 1.2 µM -4% | [11]; at 3.7 µM 4% | [12]; at 1.2 µM -1% | [12]; at 3.7 µM 25% | [13]; at 1.2 µM 10% | [13]; at 3.7 µM 22% | [15]; at 1.2 µM 58%
